Compound activity from PubChem BioAssay.
DT40 TDP1 CPT = qHTS for Inhibitors of human tyrosyl-DNA phosphodiesterase 1 (TDP1): qHTS in cells in presence of CPT; chicken DT40 Tdp1-/-;hTDP1 cells + 20 nM CPT, ATP luminescence, 48 h; Potency, µM (titrated, usually from 46.2 µM), for inactives: at the highest dose activity change, negative = growth inhibition, hits mostly inhibitors; 420,000 compounds, 12% hits; further: nearly all actives have a fitted effect of over 55% in size
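Chicken DT40 Tdp1-/- cells stably complemented with human TDP1 were seeded at 400 cells/well in medium containing 20 nM camptothecin, exposed to pin-transferred compounds, and grown at 37 °C for at least 48 hr. Viability was read as ATP luminescence.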
GCN5L2 inh = qHTS Assay for Inhibitors of GCN5L2; Histone acetyltransferase KAT2A (Homo sapiens), Q92830; GCN5L2 HAT assay, ThioGlo1 CoA-SH fluorescence; Potency, µM (titrated, usually from 58.9 µM), without a hit: at the highest dose activity change, negative = inhibition, actives largely listed as inhibitors; 390,000 compounds, 0.21% hits
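ThioGlo1-coupled HAT assay: 20nM GCN5L2, 70uM acetyl-CoA, 75uM H3(1-25) peptide, pH 7.5. Fluorescence read at 340/540nm at start and after 20 min at room temperature.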
VDR inh = Inhibitors of the vitamin D receptor (VDR): qHTS | VDR-SRC2-3 peptide fluorescence polarization, 2 h | Potency, µM, for inactives: max response, negative = inhibition, actives largely listed as inhibitors | 400,000 compounds, 0.93% hits | AID 504847, 2011
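Two reagent solutions held at 4 deg C in the dark were dispensed, compounds pinned at 23 nl, and the mixture incubated 2 h at room temperature. Read-out: fluorescence polarization of VDR–SRC2-3 peptide binding.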
TDP1 block = qHTS Assay for Inhibitors of Tyrosyl-DNA Phosphodiesterase (TDP1). recombinant TDP1, AlphaScreen DNA substrate cleavage. AID 485290, 2010. 350,000 compounds, 0.28% hits. Potency, µM (titrated, usually from 130 µM), for inactives: at the highest dose activity change, negative = inhibition, hits mostly inhibitors. Tyrosyl-DNA phosphodiesterase 1 (Homo sapiens), Q9NUW8; further: nearly all actives have a fitted effect of over 40% in size
Target sequence (Q9NUW8 whole entry, looked up): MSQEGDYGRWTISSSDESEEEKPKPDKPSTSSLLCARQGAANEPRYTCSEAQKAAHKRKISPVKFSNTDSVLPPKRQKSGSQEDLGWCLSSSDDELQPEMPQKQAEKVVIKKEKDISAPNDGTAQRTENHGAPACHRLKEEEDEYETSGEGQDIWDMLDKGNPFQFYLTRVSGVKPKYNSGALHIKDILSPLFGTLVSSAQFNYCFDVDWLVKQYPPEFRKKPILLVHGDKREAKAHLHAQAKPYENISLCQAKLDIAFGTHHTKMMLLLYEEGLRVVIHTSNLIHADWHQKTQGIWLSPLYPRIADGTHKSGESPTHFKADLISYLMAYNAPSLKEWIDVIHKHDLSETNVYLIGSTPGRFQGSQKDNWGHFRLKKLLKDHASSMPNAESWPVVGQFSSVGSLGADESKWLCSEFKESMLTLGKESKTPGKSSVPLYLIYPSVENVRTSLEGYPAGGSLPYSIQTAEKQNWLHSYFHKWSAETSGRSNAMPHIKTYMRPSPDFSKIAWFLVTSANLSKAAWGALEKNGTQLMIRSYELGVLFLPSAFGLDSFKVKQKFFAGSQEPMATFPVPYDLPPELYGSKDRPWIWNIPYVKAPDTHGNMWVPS
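Recombinant human Tdp1 (E. coli-expressed, 1 nM final) preincubated with compounds 15 min at room temperature, then 5'-biotin/3'-phosphotyrosine-FITC DNA substrate (15 nM final) added for 5 min. AlphaScreen beads (10 ug/ml final) added 10 min; cleavage lowers signal.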
DT40 TDP1 no CPT = qHTS for Inhibitors of human tyrosyl-DNA phosphodiesterase 1 (TDP1): qHTS in cells in absence of CPT | DT40 Tdp1-/- hTDP1 cells, no CPT, ATP luminescence, 48 h | Potency, µM (series often up to 46.2 µM), inactives show top-dose activity change, negative = growth inhibition, hits mostly inhibitors | 420,000 compounds, 15% hits; further: nearly all actives have a fitted effect of over 55% in size
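Readout: luminescence from CellTiter-Glo after 30 min in the dark at RT. Cells: DT40 Tdp1-/- with stable hTDP1, 400/well. Exposure: compounds alone, ≥48 hr, 37 °C.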
PLK1 PBD block = qHTS for Inhibitors of PLK1-PDB (polo-like kinase 1 - polo-box domain): Primary Screen; Serine/threonine-protein kinase PLK1 (Homo sapiens), P53350; Plk1 PBD binding of FITC phosphopeptide, fluorescence polarization; Potency, µM, without a hit: max response, negative = inhibition, usual class: inhibitors; 360,000 compounds, 2.8% hits; further: series mostly up to about 57 µM; nearly all actives have a fitted effect of over 65% in size
Starred values were filed as active, the others as inactive; ? = inconclusive; nt = no result given; [ ] = dose if it differs, or a comment. A selection: hits, their analogues and other compounds. The true share with any hit is near 18%. The call rests on the fitted dose curve; in most records, active means well fitted curve in the direction sought with a large enough effect; inconclusive means small, poorly fitted or top-dose-only effect, or another doubt; inactive means no such curve, though single readings can be large; an effect the other way counts as inactive or inconclusive. On the % scale 0 is the no-effect control and ±100 the full control effect; potency means the concentration at half of the fitted maximal effect.

SMILES	DT40 TDP1 CPT	GCN5L2 inh	VDR inh	TDP1 block	DT40 TDP1 no CPT	PLK1 PBD block
CCn1c(/C=C/c2ccc(F)cc2)nc2ccccc2c1=O	?	-5%	?	nt	?	3%
COC(=O)c1c(SCC(=O)Nc2cc(F)ccc2F)[nH]c2ccc(C)cc2c1=O	8.2µM*	-1%	7%	3%	8.2µM*	nt
Fc1ccc(Nc2ncnc3ccc(-c4ccoc4)cc23)cc1	15µM*	?	40µM*	nt	?	nt
COc1ccc2c(c1OC)C(=O)N1C2SC(C)(C)[C@H]1C(=O)NC1CCCC1 (stereo partly drawn)	-3%	32µM*	-5%	nt	-12%	-6%
CC(Oc1ccc(F)cc1)C(=O)N(CCC1=CCCCC1)c1c(N)n(Cc2ccccc2)c(=O)[nH]c1=O (stereo not drawn)	?	-5%	-1%	0%	?	-1%
Cc1cccc(N2C(=O)C(CC(=O)Nc3ccccc3)N(C3CCCCC3)C2=O)c1 (stereo not drawn)	-21%	0%	-22%	1%	?	nt
COc1cc(C(=S)N2CCOCC2)cc(OC)c1OC(=O)c1ccc(F)cc1	?	-7%	?	5%	?	12µM*
CC(C)c1ccc(NC(=O)C2Cc3ccccc3N2C(=O)c2ccccc2)cc1 (stereo not drawn)	18µM*	6%	-4%	4%	5.8µM*	nt
Cc1nn(Cc2ccccc2Cl)c(Cl)c1/C=C/C(=O)OCC(=O)NC1CCS(=O)(=O)C1 (stereo not drawn)	21%	3%	9%	0%	-26%	-1%
Nc1nc(-c2ccccc2)ns1	-2%	nt	3%	nt	-11%	6%
CCN(CC)S(=O)(=O)c1cccc(NC(=O)CN(C)C2CCCCC2)c1	?	-6%	3%	1%	15µM*	-4%
CCCCCCN1C[C@@H](O)[C@H](n2cc(C3CC3)nn2)C[C@@H]1c1ccc(C)cc1	-20%	nt	nt	nt	?	0%
O=c1c(-c2cccs2)nc2cnc(N3CCNCC3)nc2n1Cc1cccs1	7.3µM*	?	104%	nt	13µM*	nt
Cc1ccccc1CNC(=O)c1ccc(CSc2nc3cccnc3n2Cc2ccccc2)cc1	?	-5%	16%	7%	13µM*	nt
O=C1CSC(c2ccccn2)N1c1ccc(C(F)(F)F)cc1 (stereo not drawn)	-19%	-7%	0%	2%	?	3%
COc1ccc(NC(=O)CN2C(=O)C(c3ccccc3)=NC23CCC(C)CC3)cc1Cl (stereo not drawn)	?	-7%	2%	3%	?	nt
CN(C)C(=O)CCc1ccc2c3c([nH]c2c1)[C@]1(CCC2CCCC2)[C@@H](C(=O)N2CCOCC2)C[C@H](CC(=O)NCc2cccc(C(F)(F)F)c2)C(=O)N1CC3	21µM*	-7%	-14%	0%[56.1 µM]	15µM*	-1%
CCc1ccc(NCc2cccn2-c2nnc(N3CCCCCC3)s2)cc1	21µM*	-13%	-14%	5%	16µM*	nt
Cc1ccc(S(=O)(=O)N(C)c2ccc(C(=O)Nc3cccnc3)cc2)cc1	?	-27%	7%	6%	-23%	15%
C=C1[C@@H](O)[C@@H]2O[C@]3(CC[C@H](/C=C/[C@@H](C)[C@@H]4CC(C)=CC5(O[C@H](C[C@@](C)(O)C(=O)OC)CC[C@H]5O)O4)O3)CC[C@H]2O[C@@H]1[C@@H](O)C[C@H](C)[C@H]1OC2(CCCCO2)CC[C@H]1C (stereo partly drawn)	0.58µM*	0%	-4%	0%	0.92µM*	-5%
Cc1ccccc1S(=O)(=O)N1CCN(c2nc(-c3cccs3)nc3ccccc23)CC1	?	nt	-8%	2%	?	nt
Cc1cc(-c2ccc(C(C)C)c(S(=O)(=O)N3CCC(C)CC3)c2)on1	26µM*	-22%	-7%	-4%	18µM*	0%
COc1ccc(C(F)(F)F)cc1NC(=O)C(OC(=O)CNC(=O)c1ccccc1)c1ccccc1 (stereo not drawn)	nt	nt	nt	-2%	nt	nt
N#Cc1c(-c2ccncc2)c2c([nH]c1=S)CCCC2	2%	?	-14%	6%	-5%	27µM*
CC1NC(C(=O)O)Cc2c1[nH]c1ccccc21 (stereo not drawn)	-6%	-28%	3%	1%	-17%	nt
SMILES	DT40 TDP1 CPT	GCN5L2 inh	VDR inh	TDP1 block	DT40 TDP1 no CPT	PLK1 PBD block
CCCS(=O)(=O)NC(=O)C1(C)CCCN(C(=O)c2ccco2)C1 (stereo not drawn)	0%	nt	nt	nt	6%	2%
COc1cc(CNc2ccc3c(c2)CCC3)cc(OC)c1O	-22%	-2%	-15%	-5%	-25%	?
CN1CCN(S(=O)(=O)c2cccc(C(=O)NCCC3=CCCCC3)c2)CC1	?	0%	-8%	nt	?	-7%
COc1ccc(CCNC(=O)C2CC(c3ccc([N+](=O)[O-])cc3)=NO2)cc1 (stereo not drawn)	6.5µM*	-1%	-11%	6%	?	-8%
N#C/C(=C(/O)c1ccc([N+](=O)[O-])cc1)c1nc2ccccc2[nH]1	-9%	-6%	4%	3%	?	-4%
CC[C@]12c3[nH]c4cc(-c5ccco5)ccc4c3CCN1C(=O)[C@@H](CC(=O)NC/C=C(\C)CCC=C(C)C)C[C@@H]2C(=O)N1CCN(C(=O)C2CC2)CC1	?	?	?	4%[56.1 µM]	?	-11%
Cc1nc(-n2nc(C)c(Cc3ccccc3Cl)c2C)sc1C(=O)N1CCCCC1C (stereo not drawn)	?	-7%	19%	1%	21µM*	nt
COc1cccc(-n2c(SCC(=O)Nc3cc(C)on3)nc3c([nH]c4ccccc43)c2=O)c1	?	4%	-13%	-5%	?	-3%
CCOC(=O)[C@H]1[C@H]2COc3ccc(C)cc3[C@@H]2N2C(=O)CN(Cc3ccc(Cl)cc3)C(=O)[C@@]12C	-26%	-2%	1%	1%	2%	3%
COc1ccccc1N(CC(=O)Nc1ccc(Cc2ccncc2)cc1)S(=O)(=O)c1ccccc1	23µM*	-12%	-1%	nt	?	-1%
Cc1ccc(-n2c(SCC(N)=O)nc3c([nH]c4ccccc43)c2=O)cc1	15µM*	-5%	-4%	7%	26µM*	-12%
COc1ccc(CN(C)CC(O)COc2ccc(C(=O)c3ccccc3)cc2)c(OC)c1OC (stereo not drawn)	?	-6%	16%	0%	16µM*	-14%
COc1ccc(-n2c(Cc3cc(=O)[nH]c(=O)[nH]3)nnc2SCc2ccccc2)cc1	-1%	-6%	-2%	5%	2%	-8%
COc1ccc(N2CC(C(=O)Nc3cccnc3)CC2=O)cc1 (stereo not drawn)	16%	-3%	-7%	nt	17%	-2%
Cc1nn(CC(=O)Nc2ccccc2C(F)(F)F)c(=O)c2cccn12	1%	-1%	-16%	0%	-7%	-2%
